BoNT A protease – BoNT/A light chain protease inhibitors, primary screen, biochemical, flow cytometry, MLPCN library | Botulinum neurotoxin type A light chain protease (Clostridium botulinum A str. ATCC 3502) | multiplex microsphere protease substrate cleavage | inhibition, % at 10 µM | 360,000 tested, 0.17% active | AID 588499, 2011; further: plate controls were buffer without enzyme for full effect and enzyme alone for no effect
BoNT F protease – BoNT/F light chain protease inhibitors, primary screen, biochemical, flow cytometry, MLPCN library; 360,000 tested, 0.22% active; Botulinum neurotoxin type F light chain protease (Clostridium botulinum); Multiplex microsphere protease cleavage assay; inhibition, % at 10 µM; in the data active means inhibition above about 35%, passing the limit was not always enough; inconclusive means no clear call, values can overlap the other calls; further: plate controls were buffer without enzyme for full effect and enzyme alone for no effect
MazF activator – activators of E. coli MazEF toxin-antitoxin RNase, primary screen, biochemical, fluorescence, uHTS; Endoribonuclease toxin MazF (Escherichia coli (strain K12)), P0AE70; FAM/BHQ RNA-DNA oligo cleavage fluorescence, 5 h; activation, % at 20 µM; 350,000 tested, 0.32% active; AID 504720, 2011; in the data active means activation above about 50%
Target sequence (P0AE70 whole entry, looked up): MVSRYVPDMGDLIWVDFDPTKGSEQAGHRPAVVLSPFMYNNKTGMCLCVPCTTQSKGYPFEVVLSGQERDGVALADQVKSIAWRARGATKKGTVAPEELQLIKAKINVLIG
BH1578 lux ind – inducers of Vibrio cholerae quorum light production without autoinducers, primary screen, BH1578 luxS cqsA deficient, single point; activation, % at 18.7 µM; V. cholerae BH1578 lux reporter, luminescence, 6 h; AID 588436, 2011; 350,000 tested, 0.16% active; in the data active means activation mostly above about 9.7%, no sharp cut-off; inconclusive means no clear call, values can overlap the other calls; inactive means mostly below about 3.7%
Autofluor counter – counter-screen for toxin protease inhibitors: compound fluorescence. AID 624483. fluorescence intensity (test concentration not listed). 360,000 tested, 3.1% active. compound autofluorescence counterscreen, microsphere flow cytometry; stronger effect = higher value; in the data active means fluorescence intensity above about 16000; inconclusive means no clear call, values can overlap the other calls
Anthrax LF prot – Bacillus anthracis LF protease inhibitors, primary screen, biochemical, multiplex microsphere, MLPCN library. 360,000 tested, 0.12% active. inhibition, % at 10 µM. AID 588501, 2011. multiplex microsphere protease cleavage assay; further: plate controls were buffer without enzyme for full effect and enzyme alone for no effect
The depositor's hits bear a star; i = inactive; ? = inconclusive; . = no result given. Most compounds without a hit are left out; they make up all but 3.9% or so of the library. Unless noted, no stated cut-off is given here; in the data, active means inhibition above about 30%; inconclusive means no clear call, values can overlap the other calls; inactive means below that.

SMILES	BoNT A protease	BoNT F protease	MazF activator	BH1578 lux ind	Autofluor counter	Anthrax LF prot
Cc1cc(=O)n2nc(N3CCCC3C(=O)Nc3cccc(Cl)c3C)sc2n1 (centres undefined)	-3.4	19.3	-20.4	-0.2	20778*	-5.0
COc1ccc(C(=O)c2[nH]c(N)c(C(=O)NCCc3c[nH]c4ccccc34)c2-c2c(F)cccc2Cl)cc1	-0.2	-10.1	.	.	4585	0.1
O=C(NC1(C(F)(F)F)NC(=O)N(c2ccccc2F)C1=O)c1ccncc1 (centres undefined)	0.4	-5.5	4.6	-3.8	2295	0.4
O=C(COC(=O)COc1ccccc1)NC12CC3CC(CC(C3)C1)C2	-0.6	6.5	2.0	i	3929	-1.4
Cc1ccc2nsnc2c1NS(=O)(=O)c1c(C)ccc2nsnc12	-3.4	-7.0	16.0	i	22309*	-0.2
CCc1cc(=O)oc2cc(OC(C)C(=O)N3CC[C@@]4(O)CCCC[C@H]4C3)ccc12 (some centres undefined)	0.0	3.1	.	-0.5	4834	1.2
COc1cc(OC)cc(C(=O)N[C@H](C(=O)OCC(=O)c2ccc3c(c2)NC(=O)CO3)C(C)C)c1	0.0	-5.5	-6.5	-0.3	8766	0.9
O=C(Nc1cccc(C(F)(F)F)c1)c1ccc2nc(N3C(=O)CCC3=O)sc2c1	1.1	2.0	3.1	i	22304*	-2.4
C=CCNCCOCCOc1ccc(C)cc1[N+](=O)[O-]	1.3	1.5	-2.2	6.2	21806*	-2.7
C(=N\N1CCN(Cc2cccc3ccccc23)CC1)/c1cccnc1	7.0	5.1	-2.8	i	20176*	-11.2
O=C1/C(=C/c2ccc3c(c2)OCO3)SC(=S)N1CCC(=O)N(CCO)c1ccccc1	2.7	2.7	77.4*	i	3658	4.2
Cc1cc(=S)c2cccc(C)c2[nH]1	.	.	-0.9	.	.	.
Cc1cc(C)cc(NC(=O)CN2CCN(c3ncccn3)CC2)c1	2.4	5.1	-0.9	-0.4	22652*	-0.1
O=C(CSc1nnc(-c2cccnc2)n1Cc1ccco1)Nc1nc(-c2ccc(F)cc2)cs1	0.3	-0.4	-2.3	12.5	20486*	-2.4
O=C(CSc1nnc(-c2cccnc2)n1Cc1ccccc1)N1CCOCC1	?	-3.7	7.5	i	24649*	-0.3
O=C(/C=C/c1cc([N+](=O)[O-])ccc1OC(F)F)NCc1ccc(Cl)cc1	-0.5	-11.1	6.6	i	2333	-1.3
O=S(=O)(Nc1ccc2ccccc2n1)c1ccc2c(c1)CCO2	0.6	6.2	7.5	i	5778	-5.2
O=C(c1ccccc1)N(Cc1ccccc1)c1ccccn1	-0.8	-6.5	-1.9	i	10766	-0.6
COC(=O)c1ccc2c(=O)n(CCCCCC(=O)N3CCN(c4ccccc4)CC3)c(=O)[nH]c2c1	-1.0	-7.7	-4.8	-1.3	2890	-3.9
COc1ccc(OCc2nc(C#N)c(N3CCN(c4ccc(OC)cc4)CC3)o2)cc1	-0.7	-5.9	-7.8	-0.3	5128	-7.7
CC(C)=NNc1cnnc2ccc([N+](=O)[O-])cc12	0.3	-30.9	.	.	5375	-27.6
COc1ccc(NC(=O)C2CC(c3cc(OC)c(OC)c(OC)c3)=NO2)cc1OC (centres undefined)	5.1	0.6	-1.6	-0.2	21486*	-2.0
O=C(Nc1ccccn1)c1cc2ccccc2cc1O	1.8	4.6	4.5	-0.5	4970	0.0
COc1cccc(-c2cc(C(=O)Nc3cc(C)on3)no2)c1	-0.1	1.6	-13.8	0.6	22051*	0.3
COc1ccc(NC(=O)CCC(=O)OC(C(=O)c2ccccc2)c2ccccc2)cc1 (centres undefined)	0.5	-0.5	0.4	-6.2	20295*	-4.1
COC(=O)/C(=C1/Oc2cc(C)oc(=O)c2S1)C(F)(F)F	?	4.6	3.8	i	21329*	-7.5
CC(C)(C)OC(=O)NCCc1nnc(SCc2c(Cl)cccc2Cl)o1	?	?	-2.9	.	?	-6.0

Assay outcomes: PubChem, several laboratories
